Experimental findings from PubChem BioAssay (NCI) are described below.

Structures are written as SMILES. Compounds without any hit were thinned out: in the full panel of roughly 83,000, 20% have a hit.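 Growth was measured after 48 h exposure to one concentration of compound in 96-well plates. Values under 10 count as active.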 Unmarked numbers belong to inactive results. The source made the active and inactive calls.

Test systems include NCI-H23 lung; NCI-H226 lung; NCI-H322M lung; HOP-62 NSCLC; NCI-H460 lung; NCI-H522 lung; A549/ATCC NSCLC; 786-0 renal; COLO 205 colon; DU-145 prostate; K-562 leukemia; MALME-3M melanoma; MDA-MB-231 breast; RXF 393 renal; SF-268 CNS; SF-295 CNS; SF-539 CNS; UACC-257 melanoma; M14 melanoma; HCT-15 colon.
Common to all, as to test: NCI-60 one-dose screen, 48 h (100 = growth as untreated, 0 = no growth, -100 = all killed)
Common to all, as to settings: 10 µM

For the compound `CCCCCCCC(C)NCCO` (stereo not given), the growth in the test on NCI-H23 lung is 102%; in the test on NCI-H226 lung it was 97.4%; in the test with NCI-H322M lung, 88.9%; in the test on HOP-62 NSCLC it was 99.3%; in the test on NCI-H460 lung it was 106%; in the test on NCI-H522 lung, 84.9%. Further, the growth was 93.5% in the test on A549/ATCC NSCLC; 94.7% in the test with 786-0 renal; 107% with COLO 205 colon; 106% in the test with DU-145 prostate; 103% with K-562 leukemia; 107% in the test with MALME-3M melanoma. Also, the growth in the test on MDA-MB-231 breast is 123%; in the test on RXF 393 renal, 105%; with SF-268 CNS, 106%; in the test on SF-295 CNS, 90%; in the test with SF-539 CNS, 105%; in the test with UACC-257 melanoma, 90.8%. In addition, the growth with M14 melanoma was 105%; in the test with HCT-15 colon, 116%.

`O=C(CCCCC(=O)Nc1ccc2c(c1)/C(=C/c1ccc[nH]1)C(=O)N2)NO`: the growth was 106% with NCI-H23 lung; 91.1% in the test on NCI-H226 lung; 64.1% with NCI-H322M lung; 94.3% in the test on HOP-62 NSCLC; 97.6% in the test on NCI-H460 lung; 49.4% with NCI-H522 lung. The growth in the test with A549/ATCC NSCLC was 95.6%; with 786-0 renal, 94.4%; in the test with COLO 205 colon, 89%; in the test with DU-145 prostate it was 91.2%; in the test with K-562 leukemia, 85%; in the test on MALME-3M melanoma, 17.5%. Besides, the growth in the test with MDA-MB-231 breast was 94.4%; in the test on RXF 393 renal, 76.8%; with SF-268 CNS, 76.2%; in the test with SF-295 CNS, 102%; with SF-539 CNS, 81.1%; with UACC-257 melanoma it was 70.6%. The figures for the growth with M14 melanoma and with HCT-15 colon were 58.6% and 96.2%, respectively.

With `Cc1ccc(NC(=O)Nc2c(Cl)cccc2Cl)cn1`, the growth with NCI-H23 lung is 109%; in the test on NCI-H226 lung, 140%; with NCI-H322M lung, 119%; in the test on HOP-62 NSCLC, 107%; in the test on NCI-H460 lung it was 106%; in the test with NCI-H522 lung, -10.6% (active). Moreover, the growth was 57.3% with A549/ATCC NSCLC; 113% in the test on 786-0 renal; 135% in the test on COLO 205 colon; 123% in the test with DU-145 prostate; 47.7% in the test on K-562 leukemia; 109% with MALME-3M melanoma. In addition, the growth was 95.4% with MDA-MB-231 breast; 77.3% with RXF 393 renal; 116% in the test on SF-268 CNS; 117% in the test with SF-295 CNS; 97.7% with SF-539 CNS; 99.6% with UACC-257 melanoma. The results for the growth in the test on M14 melanoma and in the test with HCT-15 colon were 96.1% and 100%, respectively.

As for `O=C1C(c2ccccc2)C2C=CC(C2)N1O` (stereo not given), the growth is 105% in the test with NCI-H23 lung; 101% in the test with NCI-H226 lung; 102% in the test with NCI-H322M lung; 105% with HOP-62 NSCLC; 111% in the test on NCI-H460 lung; 96.4% in the test with NCI-H522 lung. Further, the growth is 112% in the test on A549/ATCC NSCLC; 102% with 786-0 renal; 104% in the test with COLO 205 colon; 114% with DU-145 prostate; 96.9% with K-562 leukemia; 109% with MALME-3M melanoma. Moreover, the growth in the test with MDA-MB-231 breast was 102%; in the test on RXF 393 renal, 104%; with SF-268 CNS it was 107%; in the test on SF-295 CNS, 122%; in the test with SF-539 CNS, 113%; in the test on UACC-257 melanoma it was 105%. For the same compound, the growth is 111% in the test with M14 melanoma and 106% with HCT-15 colon.

`COC(=O)C(C(C[N+](=O)[O-])c1ccccc1)=P(c1ccccc1)(c1ccccc1)c1ccccc1` (stereo not given): the growth with NCI-H23 lung is 92.4%; in the test with NCI-H226 lung, 96.6%; in the test with NCI-H322M lung, 94.3%; in the test on HOP-62 NSCLC, 96.1%; in the test with NCI-H460 lung, 101%; in the test on NCI-H522 lung, 83.3%. The growth was 101% in the test on A549/ATCC NSCLC; 96.1% in the test with 786-0 renal; 106% in the test with COLO 205 colon; 89.6% with DU-145 prostate; 53.4% in the test with K-562 leukemia; 96% with MALME-3M melanoma. Further, the growth with MDA-MB-231 breast was 108%; in the test with RXF 393 renal, 85.9%; with SF-268 CNS, 96.1%; in the test on SF-295 CNS it was 91.6%; in the test on SF-539 CNS it was 99.2%; with UACC-257 melanoma, 91.5%. The results for the growth in the test with M14 melanoma and in the test on HCT-15 colon were 76.3% and 88.9%, respectively.

`CCN(CC)Cc1cc(Nc2ccnc3cc(Cl)ccc23)ccc1OC`: the growth in the test on NCI-H23 lung was 87.8%; with NCI-H226 lung it was 105%; in the test on NCI-H322M lung it was 99%; in the test with HOP-62 NSCLC, 88%; with NCI-H460 lung, 90.1%; in the test with NCI-H522 lung it was 69.3%. Also, the growth with A549/ATCC NSCLC was 89.6%; in the test with 786-0 renal, 97.4%; in the test with COLO 205 colon it was 62.4%; in the test with DU-145 prostate, 107%; in the test on K-562 leukemia, 45.1%; with MALME-3M melanoma, 110%. The growth was 55.7% in the test with MDA-MB-231 breast; 64.2% with RXF 393 renal; 96.6% in the test on SF-268 CNS; 91% in the test on SF-295 CNS; 62.7% in the test with SF-539 CNS; 94.4% with UACC-257 melanoma. Also, the growth in the test on M14 melanoma is 7.19% (active); with HCT-15 colon it was 56.4%.

Turning to `O=C(N/N=C/c1ccccc1O)C(O)(c1ccccc1)c1ccccc1`, the growth in the test with NCI-H23 lung was 64.1%; in the test on NCI-H226 lung it was 71.1%; in the test with NCI-H322M lung it was 46%; with HOP-62 NSCLC, 59%; in the test on NCI-H460 lung, 27.4%; with NCI-H522 lung it was 27.9%. The growth was 52.8% with A549/ATCC NSCLC; 61.7% in the test on 786-0 renal; 35.5% in the test on COLO 205 colon; 59.9% in the test on DU-145 prostate; 52.9% in the test with K-562 leukemia; 74% in the test with MALME-3M melanoma. Also, the growth is 60.5% with MDA-MB-231 breast; 85.2% in the test on RXF 393 renal; 46.8% with SF-268 CNS; -12.8% (active) in the test with SF-295 CNS; 60.6% in the test on SF-539 CNS; 68.6% in the test on UACC-257 melanoma. In addition, the results for the growth in the test on M14 melanoma and in the test with HCT-15 colon were 57.4% and 32%, respectively.

Turning to `Cc1ccc(N=Nc2c(N)nc(N)[nH]c2=O)cc1C`, the growth in the test with NCI-H23 lung was 101%; in the test on NCI-H226 lung, 93.5%; with NCI-H322M lung it was 83.1%; in the test with HOP-62 NSCLC, 92.9%; in the test with NCI-H460 lung, 107%; in the test with NCI-H522 lung it was 92.1%. Moreover, the growth is 104% in the test with A549/ATCC NSCLC; 91.2% in the test on 786-0 renal; 112% in the test with COLO 205 colon; 117% in the test on DU-145 prostate; 90.9% in the test with K-562 leukemia; 89.9% in the test with MALME-3M melanoma. In addition, the growth in the test on MDA-MB-231 breast was 117%; in the test on RXF 393 renal, 110%; in the test on SF-268 CNS it was 111%; in the test on SF-295 CNS, 112%; in the test on SF-539 CNS, 102%; with UACC-257 melanoma, 107%. Besides, the growth in the test with M14 melanoma is 97.2%; in the test on HCT-15 colon, 103%.
